Measured values from PubChem BioAssay (Tox21).
Results filed as inconclusive are left out. A number with no mark means an inactive call. The call rests on the fitted dose curve; in most records, active means well fitted curve in the direction sought with a large enough effect in the signal ratio in the repeat runs (not every such curve was filed as active); inconclusive means weak or mixed curves, or a change in a side signal; inactive means no such curve, though single readings can be large or run the other way; the % refers to the signal ratio. Positions of bridges follow the written chain, without caps; N, C: chain ends. Non-standard residues stand in square brackets, D forms with d. Residues, ends and D or L forms follow the SMILES beside them. hArg = N=C(N)NCCCC[C@H](N)C(=O)O; Mpa = O=C(O)CCS

Experiment: qHTS assay to identify small molecule agonists of the NFkB signaling pathway (AID 1159509)
Settings: NFkB-bla ME-180 cells, beta-lactamase FRET ratio, 5 h; series mostly up to 61 µM; activation: at the top concentration
Source text: National Center for Advancing Translational Sciences [NCATS]
NIH Chemical Genomics Center [NCGC]
U.S. Environmental Protection Agency [EPA]
National Institutes of Environmental Health Sciences [NIEHS]
National Toxicology Program [NTP]
U.S. Food and Drug Administration [FDA]
Transcription factors and their stimulated target gene expression play pivotal roles across many cellular processes including responses to environmental stimuli. Proper regulation of associated pathways is critical to maintain cell health and function. Constitutive activation of transcription factor pathways has been implicated in tumors as it may block cellular functions such as apoptosis and lead to invasion and metastasis. One important transcription factor that stimulates gene expression in response to cytokines, UV radiation, and other stimuli is nuclear factor-kappa B (NFkB). To measure activation of the NFkB pathway, the CellSensor NFkB-bla ME-180 cell line (Life Technologies, Carlsbad, CA) that stably expresses beta-lactamase reporter gene under the regulation of a NF-kB response element was used. This assay allows measurement of the NFkB pathway activity induced by compounds in a ME-180 cell line. This system quantitates NF-kB activity using a FRET-based assay system where beta-lactamase expression disrupts FRET, allowing for fluorescent measurement of activity. This cell line has been used to screen the Tox21 10K compound library and to identify compounds that induce the NFkB pathway activity.
Tox21 Assay Protocol Summary:
NFkB-bla ME-180 cells were dispensed at 2,000 cells/6 uL of assay medium per well into black wall/clear-bottom 1536-well plates using a Multidrop Combi (ThermoFisher Scientific, Waltham, MA) dispenser. After the assay plates were incubated at 37 C and 5% CO2 for an overnight, 23 nL of compounds dissolved in DMSO, positive controls or DMSO only was transferred to the assay plate by a Pintool station (Kalypsys, San Diego, CA). The assay plates were incubated at 37 C and 5% CO2 for 5 hr. One uL of LiveBLAzer B/G FRET substrate (Life Technologies) was added using a Flying Reagent Dispenser (Aurora Discovery, San Diego, CA) and the plates were incubated at room temperature for 1.5 hr. Fluorescence intensity (405 nm excitation, 460 nm and 530 nm emissions) was measured using an Envision plate reader (PerkinElmer, Shelton, CT).
On the % scale 0 is the no-effect control and ±100 the full control effect.

Row | Structure (SMILES) | activation
1 | CCC[C@@H]1C[C@@H](C(=O)N[C@@H]([C@H]2O[C@H](SC)[C@H](O)[C@@H](O)[C@H]2O)[C@@H](C)O)N(C)C1 | 0.278%
2 | C/C=C(\C)C(=O)OCCc1ccccc1 | 0.785%
3 | OCC1(CO)COCOC1 | 0.476%
4 | O=Cc1ccccc1Cl | -0.0262%
5 | CC(C)C[C@@H]1[C@H](c2ccccc2)OC(=O)N1CCCN1CCCCCC1 | 0.107%
6 | [O-][n+]1cccc(/C(Cl)=N/OC[C@@H](O)CN2CCCCC2)c1 | 0.542%
7 | CC(=O)O[C@@H]1CC2CCC1(C)C2(C)C (stereo not given in full) | -0.0286%
8 | CC(C)(C)NC[C@H](O)COc1cccc2c1CCCC2=O | 0.241%
9 | COc1nc(N)nc2nc[nH]c12 | -0.112%
10 | C=C(C)[C@@H]1CC=C(C)C(=O)C1 | 1.21%
11 | CC(=O)CC(=O)Nc1ccc(C)cc1C | -0.954%
12 | O=Cc1cc2ccccc2o1 | 0.353%
13 | CCCC(=O)Nc1ccc(OCC(O)CNC(C)C)c(C(C)=O)c1 (stereo not given) | 0.0817%
14 | O=C1CCCCO1 | 0.463%
15 | Cc1ncc([N+](=O)[O-])n1CC(C)O (stereo not given) | -0.378%
16 | CCC(C(=O)OCCN1CCOC(c2ccccc2)C1C)c1ccccc1 (stereo not given) | -0.014%
17 | COC(=O)CCCCC(=O)O | -1.09%
18 | COc1cc2c(cc1OC)CN(C(=O)[C@H](C)N[C@@H](CCc1ccccc1)C(=O)O)[C@H](C(=O)O)C2 | -0.338%
19 | O=C1c2ccccc2C(=O)c2cc(Cl)ccc21 | -0.467% [at 6.95 µM]
20 | O=C(O)CCCCCC(=O)O | -0.597% [at 78.8 µM]

Row | Structure (SMILES) | activation
21 | N#CCC(=O)NN | 0.0334%
22 | COC(=O)/C=C\C(=O)O | -0.898%
23 | c1ccc2cnccc2c1 | -0.228%
24 | CC(C)[C@H]1CC[C@H](C)C[C@@H]1O | -0.0292% [at 78.8 µM]
25 | Cc1ccccc1C(N)=O | 0.419%
26 | N#Cc1cscn1 | -0.833%
27 | NC(=O)[C@@H]1CSSCCC(=O)N[C@@H](CCCCN=C(N)N)C(=O)NCC(=O)N[C@@H](CC(=O)O)C(=O)N[C@@H](Cc2c[nH]c3ccccc23)C(=O)N2CCC[C@H]2C(=O)N1 ([Mpa][hArg]GDWPC-NH2; disulfide 1-7) | 0.239%
28 | CCOC(CN1CCN(CC(C)C(=O)c2ccccc2)CC1)c1ccccc1 (stereo not given) | 0.0273% [at 28.5 µM]
29 | CC(O)CC(C)O (stereo not given) | 0.492%
30 | Cn1nnc2c(C(N)=O)ncn2c1=O | -0.162%
31 | COc1cc2c(cc1OC)C(=O)C(CC1CCN(Cc3ccccc3)CC1)C2 (stereo not given) | 0.654%
32 | Cc1c(N)cccc1Cl | -0.25%
33 | c1ccc(B(c2ccccc2)c2ccccc2)cc1 | -0.636%
34 | CN(C)CCOC(=O)C(c1ccccc1)C1(O)CCCC1 (stereo not given) | 0.253%
35 | Cc1ccc(C)c([N+](=O)[O-])c1 | 0.131%
36 | COC(=O)CCCCC(CCSS/C(CCO)=C(\C)N(C=O)Cc1cnc(C)nc1N)SC(C)=O (stereo not given) | 0.956%
37 | CC(C)OC(=O)CCC(=O)OC(C)C | 0.296%
38 | Cc1cc(-c2ccccc2)nnc1NCCN1CCOCC1 | -0.729%
39 | COCCc1ccccn1 | -0.558%
40 | C=CCCCCCCCCC(=O)OCCCC | 0.165%
